The target of assay [1] is Lysosomal acid glucosylceramidase (Homo sapiens) (UniProt P04062). Kind of assay: Glucocerebrosidase-p2 (AID 348; in the data active means potency below about 10 µM; further: potency means the concentration at half of the fitted maximal effect). Conditions: purified GBA, blue fluorogenic substrate, 40 min. An outline of the steps: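 Normal human glucocerebrosidase (0.2 nM) with blue fluorogenic substrate (80 uM final) in citrate/phosphate pH 5.9 with 10mM sodium taurocholate, 0.01% tween-20; 40 min RT, NaOH/glycine stop; fluorescence Ex 365/Em 440; AC50 from a titration from 0.6 nM upwards.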
Sequence of Lysosomal acid glucosylceramidase (Homo sapiens) (P04062 whole entry, looked up): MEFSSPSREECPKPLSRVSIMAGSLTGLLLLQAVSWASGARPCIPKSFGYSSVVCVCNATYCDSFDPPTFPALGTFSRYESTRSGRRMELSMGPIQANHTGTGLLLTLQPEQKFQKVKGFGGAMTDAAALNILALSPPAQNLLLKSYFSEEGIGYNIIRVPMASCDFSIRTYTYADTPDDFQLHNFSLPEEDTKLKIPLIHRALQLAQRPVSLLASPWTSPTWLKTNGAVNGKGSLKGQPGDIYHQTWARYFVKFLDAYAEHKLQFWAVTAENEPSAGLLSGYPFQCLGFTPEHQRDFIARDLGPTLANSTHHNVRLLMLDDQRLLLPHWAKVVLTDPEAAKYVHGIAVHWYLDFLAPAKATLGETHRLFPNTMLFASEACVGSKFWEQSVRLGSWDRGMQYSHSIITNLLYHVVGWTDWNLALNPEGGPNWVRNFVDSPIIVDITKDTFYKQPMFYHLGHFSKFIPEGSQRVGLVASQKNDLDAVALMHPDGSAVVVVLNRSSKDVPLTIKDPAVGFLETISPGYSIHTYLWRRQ

A short description of assay [2]: AP1 Signaling Pathway (AID 357; active means well fitted curve in either direction with a large enough effect, not every such curve was filed as active; further: on the % scale 0 is the no-effect control and ±100 the full control effect). Particulars: ME-180 AP-1-bla reporter, EGF-induced, beta-lactamase ratio, 5 h; at 7.69 µM (top of the series) unless noted. The gist of the method: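 Cells are seeded overnight, exposed to compound titrations and an EC50 level of EGF for 5 hours at 37 °C, then loaded with CCF4 dye for 2.5 hours. Beta-lactamase activity under the AP-1 element is read as a blue/green ratio.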

In assay [3] the target is Cytochrome P450 1A2 (Homo sapiens) (UniProt P05177). Nature of the assay: p450-cyp1a2 (AID 410; calls by dose curve; further: potency means the concentration at half of the fitted maximal effect;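 on activity change, negative = inhibition: -100% = full effect of reference inhibitor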). An outline of the steps:
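O-Demethylation of luciferin 6' methyl ether by human CYP1A2 is monitored as luciferase luminescence. Substrate sits at Km (100uM); enzyme is 20nM. Values are scaled to 57 uM furafylline as maximal inhibition.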

Assay [4] is described as follows: NFAT Signaling Pathway (AID 444; active means well fitted curve in either direction with a large enough effect, not every such curve was filed as active;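 further: carbachol stimulus at about its EC50 of 1 µM final; on the % scale 0 is the no-effect control and ±100 the full control effect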). Particulars: Jurkat NFAT-bla M1, carbachol, beta-lactamase ratio, 5 h; at 7.69 µM (top of the series) unless noted. The gist of the method:
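Jurkat cells carrying an NFAT-driven β-lactamase reporter and co-transfected muscarinic M1 receptor were treated with compound plus carbachol (1 uM final, an EC50 level) for 5 h at 37 °C. CCF4 loading followed for 1 h at RT; 460/530 nm ratio gave %activity.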

The nature of assay [5]: Stat Signaling Pathway (AID 446; active means well fitted curve in either direction with a large enough effect, not every such curve was filed as active;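 further: ME-180 cervical cancer cells given 40 pM IL-6 alongside compound; SIE-controlled beta-lactamase reporter measured as 460/530 nm FRET emission ratio; on the % scale 0 is the no-effect control and ±100 the full control effect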). Particulars: ME-180 (cervical carcinoma) SIE beta-lactamase reporter, IL-6 stimulated, 5 h; at 7.69 µM (top of the series) unless noted. The gist of the method:
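Overnight-plated ME-180 cells bearing a STAT Inducible Element beta-lactamase reporter; 5 h co-exposure to compound and 40 pM IL-6; values normalized to 300 pM IL-6 and 125 nM JAK inhibitor controls.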

The target in assay [6] is Glucocorticoid receptor (Homo sapiens) (UniProt P04150). Nature of the assay: GR-GFP Redistribution (AID 450;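 active means compounds whose dose series gives a full or clear partial fitted curve of increased nuclear translocation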; further: potency means the concentration at half of the fitted maximal effect). Conditions: U2OS GR-GFP nuclear translocation, laser cytometry, 2 h.
Sequence of Glucocorticoid receptor (Homo sapiens) (P04150 whole entry, looked up, the tested form may be a part): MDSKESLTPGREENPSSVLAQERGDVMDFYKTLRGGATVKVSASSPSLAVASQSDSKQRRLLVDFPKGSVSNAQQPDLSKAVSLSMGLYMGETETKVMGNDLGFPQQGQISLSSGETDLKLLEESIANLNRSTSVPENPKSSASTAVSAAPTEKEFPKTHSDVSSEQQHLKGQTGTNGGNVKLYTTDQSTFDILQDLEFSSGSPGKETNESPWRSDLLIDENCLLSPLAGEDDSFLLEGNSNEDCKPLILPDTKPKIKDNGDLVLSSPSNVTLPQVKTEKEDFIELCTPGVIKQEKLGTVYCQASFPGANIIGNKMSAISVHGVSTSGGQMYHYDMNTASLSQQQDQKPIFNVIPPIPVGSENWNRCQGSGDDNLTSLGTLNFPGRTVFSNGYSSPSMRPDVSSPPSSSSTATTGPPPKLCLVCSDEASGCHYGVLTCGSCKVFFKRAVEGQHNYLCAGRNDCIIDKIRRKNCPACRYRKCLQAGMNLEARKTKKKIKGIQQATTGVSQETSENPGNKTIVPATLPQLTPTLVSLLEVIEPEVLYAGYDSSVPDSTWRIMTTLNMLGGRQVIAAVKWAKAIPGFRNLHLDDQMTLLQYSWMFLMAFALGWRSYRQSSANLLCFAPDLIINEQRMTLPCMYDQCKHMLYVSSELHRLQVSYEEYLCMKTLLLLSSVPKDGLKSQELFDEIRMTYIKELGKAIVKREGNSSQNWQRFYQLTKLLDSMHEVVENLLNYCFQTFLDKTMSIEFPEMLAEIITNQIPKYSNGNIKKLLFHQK
Assay [7] has the same target. Kind of assay: GR-EFC Redistribution (AID 451; calls by dose curve; further: potency means the concentration at half of the fitted maximal effect). Particulars: CHO-K1 GR-EFC translocation, beta-gal luminescence, 2 h. The gist of the method: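 CHO-K1 cells stably expressing nuclear-localized β-gal enzyme acceptor and GR fused C-terminally to the enzyme donor fragment; ligand-driven nuclear translocation restores β-gal by complementation. Compounds titrated up to 46 uM final, 2 h at 37 °C; luminescence read.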

Assay [8] has as its target Cytochrome P450 3A4 (Homo sapiens) (UniProt P08684). Nature of the assay: qHTS Assay for Activators of Cytochrome P450 3A4 (AID 885). Further: nearly all actives have a fitted effect of over 65% in size. The gist of the method: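 Using 20nM recombinant human CYP3A4 in potassium phosphate (200mM), substrate Luciferin-PPXE at 25uM, luminescent luciferin detection followed a 60-min RT NADPH reaction; data scaled to 57 uM ketoconazole.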
Background: qHTS replaces the single test concentration by a dilution series.

The target in assay [9] is Cytochrome P450 2C19 (Homo sapiens) (UniProt P33261). Kind of assay: qHTS Assay for Inhibitors and Substrates of Cytochrome P450 2C19 (AID 899). Further: potency means the concentration at half of the fitted maximal effect; nearly all actives have a fitted effect of over 60% in size. An outline of the steps:
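Human CYP2C19 (5nM) with Luciferin-H EGE at 10uM (its KM) in 50mM KPO4 was preincubated with compound for 10 min at 37C. NADPH regeneration started a 60 min 37C reaction. Luciferin was read by luminescence, normalized to 57uM ketoconazole.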

Assay [10] has as its target Dual specificity protein kinase CLK4 (Homo sapiens) (UniProt Q9HAZ1). Nature of the assay: qHTS Assay for Inhibitors of CDC-like Kinase 4 (Kinase-Glo Assay) (AID 1770). Further: potency means the concentration at half of the fitted maximal effect; nearly all actives have a fitted effect of over 65% in size. The gist of the method:
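Recombinant human Clk4 (25 nM) phosphorylated RS repeat peptide (100 uM) with 1 uM ATP in Tris pH 7.5/MgCl2/EGTA/DTT/Triton buffer for 4.5 h at room temperature. Residual ATP was quantified by Kinase-Glo luciferase luminescence.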

Assay [11] has the same target. Kind of assay: qHTS Assay for Inhibitors of CDC-like Kinase 4 (ADP-FP Assay) (AID 1795). Further: potency means the concentration at half of the fitted maximal effect; nearly all actives have a fitted effect of over 60% in size. An outline of the steps:
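Recombinant human Clk4 (6.25 nM) phosphorylated RS repeat peptide (100 uM) with 1 uM ATP in Tris pH 7.5/MgCl2/EGTA/DTT/Triton buffer for one hour. ADP was quantified by Transcreener competitive fluorescence polarization against an ADP calibration curve.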

Assay [12] deals with Ubiquitin carboxyl-terminal hydrolase 1 (Homo sapiens) (UniProt O94782). Nature of the assay: Inhibitors of USP1/UAF1: Pilot qHTS (AID 504865).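 Further: rhodamine fluorescence freed from ubiquitin-rhodamine substrate followed over time; top concentration of the series differs between compounds; on the % scale 0 is the no-effect control and ±100 the full control effect; nearly all actives have a fitted effect of over 35% in size.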 The gist of the method: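 USP1/UAF1 complex (1nM) preincubated with compound 15 min at room temperature, then Ub-Rho substrate (150nM final) added. Fluorescence read kinetically at 480/540 nm, 6 reads every 60 seconds. Buffer: 50mM HEPES pH 7.8, 0.5mM EDTA, 0.1 mg/ml BSA, 1mM TCEP, 0.01% Tween-20.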
Sequence of Ubiquitin carboxyl-terminal hydrolase 1 (Homo sapiens) (O94782 whole entry, looked up): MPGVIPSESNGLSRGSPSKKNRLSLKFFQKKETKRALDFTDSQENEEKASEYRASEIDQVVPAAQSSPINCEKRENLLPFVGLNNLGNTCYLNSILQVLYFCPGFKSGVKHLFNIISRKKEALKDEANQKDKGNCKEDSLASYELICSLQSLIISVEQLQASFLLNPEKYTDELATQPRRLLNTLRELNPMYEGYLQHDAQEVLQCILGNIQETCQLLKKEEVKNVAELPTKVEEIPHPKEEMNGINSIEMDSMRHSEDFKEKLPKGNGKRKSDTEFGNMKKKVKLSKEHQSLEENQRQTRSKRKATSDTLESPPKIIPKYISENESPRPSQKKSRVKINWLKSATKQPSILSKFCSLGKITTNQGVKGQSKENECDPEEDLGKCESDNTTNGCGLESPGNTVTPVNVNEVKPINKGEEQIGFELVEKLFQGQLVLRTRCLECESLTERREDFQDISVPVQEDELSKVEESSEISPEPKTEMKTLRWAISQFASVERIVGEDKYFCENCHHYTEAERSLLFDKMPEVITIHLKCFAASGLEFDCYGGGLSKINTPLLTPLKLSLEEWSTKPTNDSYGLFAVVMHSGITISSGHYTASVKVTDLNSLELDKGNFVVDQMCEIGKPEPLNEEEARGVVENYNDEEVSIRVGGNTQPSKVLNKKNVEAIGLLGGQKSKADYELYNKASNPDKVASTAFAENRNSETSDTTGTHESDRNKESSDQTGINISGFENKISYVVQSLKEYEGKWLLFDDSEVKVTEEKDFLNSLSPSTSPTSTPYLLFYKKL

In assay [13] the target is Calcium and integrin-binding protein 1 (Homo sapiens) (UniProt Q99828). Kind of assay: Primary qHTS for Identification of Calcium Integrin Binding Protein 1 (CIB1) Competitor (AID 1508620).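 Further: GST tagged CIB1 binding a fluorescein labelled alphaIIb integrin peptide tracer; top concentration of the series differs between compounds; on the % scale 0 is the no-effect control and ±100 the full control effect.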 The gist of the method:
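Fluorescence polarization competition: CIB1-GST (1 uM final) preincubated with compound 15 min at room temperature, then FITC-labeled alphaIIb peptide (100 nM final) added for another 15 min. Polarization read at Ex 480/Em 540.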

The nature of assay [14]: Primary qHTS for small molecule stabilizers of the endoplasmic reticulum resident proteome: Secreted ER Calcium Modulated Protein (SERCaMP) assay (AID 1508630). Further: on the % scale 0 is the no-effect control and ±100 the full control effect. The gist of the method:
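The SH-SY5Y reporter protocol was run at 3 concentrations up to 38.3 uM (primary) or 11 concentrations (follow-up): 16 h compound, 100 nM thapsigargin for 4 h, then extracellular luciferase luminescence.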

Assay [15] addresses Mitogen-activated protein kinase 10 (Mus musculus) (UniProt Q61831). Nature of the assay: JNK3 AlphaScreen Assay (AID 530; active means well fitted curve in either direction with a large enough effect, not every such curve was filed as active). The gist of the method:
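Phosphorylation of biotinylated GST-cJun(1-79) at Ser73 is measured by AlphaScreen proximity luminescence. Enzyme is JNK3 in HepG2 lysates activated with interleukin-1beta and tumor necrosis factor alpha; ATP is 10 uM final.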
In general terms: Alpha assays give light when donor and acceptor beads are brought close together.

In assay [16] the target is 3',5'-cyclic-AMP phosphodiesterase 4B (Homo sapiens) (UniProt Q07343). Nature of the assay: qHTS Assay for Inhibitors of PDE-IV (AID 607; active means well fitted activation curve with a large enough effect in the main read-out, with a control signal flat, not every such curve was filed as active; further: % of control where 0% means no effect). An outline of the steps:
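Live HEK293 cells with a modified cyclic nucleotide-gated (CNG) channel report intracellular cAMP via membrane-potential dye fluorescence (ex 535/em 590 nm). Endogenous PDE-IV was targeted. Compounds were tested at up to 22.9 uM final; RO 20-1724 100 uM served as control.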

A short description of assay [17]: qHTS profiling for inhibitors of Plasmodium falciparum (3D7) proliferation (AID 743322).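 Further: infected erythrocytes exposed to compound for 72 h before lysis; 100% = DMSO vehicle wells and 0% = 0.29 µM artemisinin.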 Particulars: P. falciparum 3D7 proliferation; at 28.7 µM (top of the series). The gist of the method:
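Parasite DNA was quantified by SYBR Green I fluorescence (ex 485, em 535 nm) after overnight lysis in saponin/Triton buffer at room temperature. Cultures at 0.3% parasitemia and 2.5% hematocrit were first exposed to compound for 72 h at 37 C; signals were normalised to artemisinin (0.29 uM) and vehicle wells.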

Assay [18] in a line: qHTS profiling for inhibitors of Plasmodium falciparum (DD2) proliferation (AID 743323; call rule not given here). Conditions: lower = more inhibition; at 28.7 µM (top of the series). An outline of the steps: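 Parasite proliferation measured via DNA-dye fluorescence, as uninfected erythrocytes lack DNA. Cultures at 0.3% parasitemia and 2.5% hematocrit incubated 72 h with compound; signal scaled between vehicle and 0.29 uM artemisinin wells.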

The nature of assay [19]: qHTS profiling for inhibitors of Plasmodium falciparum (HB3) proliferation (AID 743324).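 Further: 100% = DMSO vehicle wells and 0% = artemisinin-treated control wells.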 Particulars: Plasmodium falciparum HB3 blood-stage proliferation; at 28.7 µM (top of the series). An outline of the steps:
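SYBR Green fluorescence (485 ex/535 em) of lysed cultures, incubated overnight at room temperature in the dark, quantifies parasite DNA. Infected erythrocytes at 0.3% parasitemia and 2.5% hematocrit were exposed 72 h; values normalized to DMSO and 0.29 uM artemisinin controls.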

Records with an inconclusive call do not appear. Calls of active or inactive are those of the source. Unless noted, the call rests on the fitted dose curve; in most records, active means well fitted curve in the direction sought with a large enough effect; inconclusive means small, poorly fitted or top-dose-only effect, or another doubt; inactive means no such curve, though single readings can be large; an effect the other way counts as inactive or inconclusive.

Sequence of Cytochrome P450 1A2 (Homo sapiens) (P05177 whole entry, looked up): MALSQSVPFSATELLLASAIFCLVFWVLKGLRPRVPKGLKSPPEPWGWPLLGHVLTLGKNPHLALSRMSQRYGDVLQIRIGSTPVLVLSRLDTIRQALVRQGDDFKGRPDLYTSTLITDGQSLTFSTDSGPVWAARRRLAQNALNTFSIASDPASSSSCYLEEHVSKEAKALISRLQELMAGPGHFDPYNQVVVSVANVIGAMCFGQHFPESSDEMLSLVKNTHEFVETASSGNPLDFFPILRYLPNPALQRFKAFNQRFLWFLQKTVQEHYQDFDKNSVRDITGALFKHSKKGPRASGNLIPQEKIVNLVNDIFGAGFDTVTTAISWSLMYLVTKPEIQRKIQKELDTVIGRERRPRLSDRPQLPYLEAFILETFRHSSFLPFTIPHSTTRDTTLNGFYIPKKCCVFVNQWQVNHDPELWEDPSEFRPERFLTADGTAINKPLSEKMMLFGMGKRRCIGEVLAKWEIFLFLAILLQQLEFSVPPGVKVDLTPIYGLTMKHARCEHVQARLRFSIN
Sequence of Dual specificity protein kinase CLK4 (Homo sapiens) (Q9HAZ1 whole entry, looked up): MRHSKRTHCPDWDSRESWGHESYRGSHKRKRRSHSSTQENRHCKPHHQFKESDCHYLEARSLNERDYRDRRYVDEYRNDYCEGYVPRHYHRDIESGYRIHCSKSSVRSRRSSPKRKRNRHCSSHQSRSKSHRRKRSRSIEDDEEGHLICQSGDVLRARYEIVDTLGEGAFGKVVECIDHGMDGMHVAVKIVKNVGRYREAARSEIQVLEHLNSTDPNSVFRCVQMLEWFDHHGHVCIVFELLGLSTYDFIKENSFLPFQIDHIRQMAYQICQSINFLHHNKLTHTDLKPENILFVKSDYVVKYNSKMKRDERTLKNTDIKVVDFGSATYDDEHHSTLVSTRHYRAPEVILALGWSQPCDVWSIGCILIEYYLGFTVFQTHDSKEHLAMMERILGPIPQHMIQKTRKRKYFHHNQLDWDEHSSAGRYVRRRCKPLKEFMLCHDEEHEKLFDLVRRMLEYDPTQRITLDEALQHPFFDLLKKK
Sequence of Calcium and integrin-binding protein 1 (Homo sapiens) (Q99828 whole entry, looked up): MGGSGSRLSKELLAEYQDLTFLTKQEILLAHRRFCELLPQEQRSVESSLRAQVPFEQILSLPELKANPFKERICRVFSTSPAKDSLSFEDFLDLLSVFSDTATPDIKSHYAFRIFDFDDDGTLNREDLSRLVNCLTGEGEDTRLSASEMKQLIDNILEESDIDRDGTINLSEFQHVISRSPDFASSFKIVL
Sequence of Cytochrome P450 2C19 (Homo sapiens) (P33261 whole entry, looked up): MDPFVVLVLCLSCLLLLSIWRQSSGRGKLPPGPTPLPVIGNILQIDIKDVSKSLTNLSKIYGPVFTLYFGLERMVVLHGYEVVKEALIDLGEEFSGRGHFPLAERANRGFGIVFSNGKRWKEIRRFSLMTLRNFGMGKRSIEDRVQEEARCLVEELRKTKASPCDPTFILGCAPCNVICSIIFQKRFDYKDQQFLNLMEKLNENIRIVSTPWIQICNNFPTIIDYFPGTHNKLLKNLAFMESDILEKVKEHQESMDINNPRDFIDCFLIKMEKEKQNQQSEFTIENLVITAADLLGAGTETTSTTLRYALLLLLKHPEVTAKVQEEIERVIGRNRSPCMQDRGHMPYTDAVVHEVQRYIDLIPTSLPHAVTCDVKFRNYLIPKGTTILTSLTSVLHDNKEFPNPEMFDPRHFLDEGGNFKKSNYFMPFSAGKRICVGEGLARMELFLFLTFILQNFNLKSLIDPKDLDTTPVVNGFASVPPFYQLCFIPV
Sequence of 3',5'-cyclic-AMP phosphodiesterase 4B (Homo sapiens) (Q07343 whole entry, looked up): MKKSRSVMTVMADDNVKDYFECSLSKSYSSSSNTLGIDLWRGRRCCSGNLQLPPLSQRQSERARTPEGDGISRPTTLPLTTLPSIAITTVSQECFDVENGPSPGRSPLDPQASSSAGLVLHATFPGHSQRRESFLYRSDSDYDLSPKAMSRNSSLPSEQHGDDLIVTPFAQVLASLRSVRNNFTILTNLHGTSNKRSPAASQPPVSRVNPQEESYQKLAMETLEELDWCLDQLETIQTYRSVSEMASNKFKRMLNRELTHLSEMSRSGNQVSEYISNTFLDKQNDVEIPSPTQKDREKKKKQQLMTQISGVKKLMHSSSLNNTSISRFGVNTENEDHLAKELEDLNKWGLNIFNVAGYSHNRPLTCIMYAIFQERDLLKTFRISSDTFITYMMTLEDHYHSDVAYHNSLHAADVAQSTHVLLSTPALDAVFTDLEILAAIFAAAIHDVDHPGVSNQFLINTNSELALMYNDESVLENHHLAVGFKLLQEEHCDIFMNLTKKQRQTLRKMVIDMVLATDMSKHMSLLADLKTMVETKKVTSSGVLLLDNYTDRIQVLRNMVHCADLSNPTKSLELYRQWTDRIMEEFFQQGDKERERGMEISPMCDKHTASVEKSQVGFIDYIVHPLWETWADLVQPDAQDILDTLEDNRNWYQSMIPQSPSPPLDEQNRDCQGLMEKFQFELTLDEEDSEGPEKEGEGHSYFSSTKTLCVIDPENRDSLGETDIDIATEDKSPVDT
Sequence of Cytochrome P450 3A4 (Homo sapiens) (P08684 whole entry, looked up): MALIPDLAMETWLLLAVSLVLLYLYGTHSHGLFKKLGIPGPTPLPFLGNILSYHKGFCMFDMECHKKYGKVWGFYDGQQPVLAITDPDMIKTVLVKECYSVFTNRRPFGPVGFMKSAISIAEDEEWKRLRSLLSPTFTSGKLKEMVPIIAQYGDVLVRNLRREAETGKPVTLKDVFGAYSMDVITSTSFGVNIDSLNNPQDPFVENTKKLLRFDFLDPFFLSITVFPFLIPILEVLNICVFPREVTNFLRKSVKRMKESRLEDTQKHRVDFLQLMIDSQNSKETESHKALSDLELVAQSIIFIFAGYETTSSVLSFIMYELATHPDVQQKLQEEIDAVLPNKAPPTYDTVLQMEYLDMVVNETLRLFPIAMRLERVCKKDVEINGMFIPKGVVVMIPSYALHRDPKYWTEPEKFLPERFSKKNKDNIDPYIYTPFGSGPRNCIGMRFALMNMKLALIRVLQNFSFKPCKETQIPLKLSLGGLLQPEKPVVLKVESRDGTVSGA

`c1cncc(CNc2ccnc(-c3ccc4c(c3)OCO4)n2)c1`: the Potency is > 11.4 µM (inactive) in assay [1]; 0.126 µM (active) in [3]; > 46 µM (inactive) in assay [6]; > 46 µM (inactive) in [7]; 5.01 µM (active) in assay [9]; 0.0631 µM (active) in assay [10]. Moreover, the Potency in assay [11] was 0.0447 µM (active). Besides, the values for the activity change, negative = inhibition in assay [2] and in [4] were -20.8% (inactive) and 16% (inactive), respectively. Further, the activity, negative = inhibition in assay [5] is -10.6% (inactive). In addition, the Potency entry in [8], in [12], in assay [13] and in [14] was “inactive” in each case.

On to `Cc1noc(C)c1C(=O)N1CCC2(CCCN(C(c3ccccc3)c3ccccc3)C2)CC1`, for which the Potency was > 11.4 µM (inactive) in assay [1] and > 46 µM (inactive) in assay [7]. Moreover, the Potency result in assay [3], in assay [16], in [13] and in assay [14] was “inactive” in each case. Besides, the activity, negative = inhibition in assay [5] is -11.6% (inactive). For the same compound, in assay [15], the result was inactive. Moreover, in assay [17], the remaining parasite growth % (stronger effect = lower value) was determined as 18.5%. Also, the activity, percent of control in [18] was found to be 22.6%. For the same compound, in [19], the remaining proliferation (% of control), lower = more inhibition came to 10.2%.

The values are drawn from PubChem BioAssay (NCATS).
